Experimental data: article PMC4336329 (PLoS ONE, 2015)
Hit rate of the full screen: of about 310,000 compounds, about 14,000 (4.5%) showed an effect of 50% or more. Effects have a minus sign here. This excerpt belongs to a sample that is enriched for strong results.

The compounds below were run against human ether-à-go-go-related gene (hERG) potassium channel (human, UniProt Q12809) (assay: primary screen, population patch clamp on CHO cells stably expressing hERG; higher = less effect of the substance).
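Further: peak tail current of the secondary pulse compared with the same well before compound.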

Chain of human ether-à-go-go-related gene (hERG) potassium channel (Q12809 whole entry, looked up): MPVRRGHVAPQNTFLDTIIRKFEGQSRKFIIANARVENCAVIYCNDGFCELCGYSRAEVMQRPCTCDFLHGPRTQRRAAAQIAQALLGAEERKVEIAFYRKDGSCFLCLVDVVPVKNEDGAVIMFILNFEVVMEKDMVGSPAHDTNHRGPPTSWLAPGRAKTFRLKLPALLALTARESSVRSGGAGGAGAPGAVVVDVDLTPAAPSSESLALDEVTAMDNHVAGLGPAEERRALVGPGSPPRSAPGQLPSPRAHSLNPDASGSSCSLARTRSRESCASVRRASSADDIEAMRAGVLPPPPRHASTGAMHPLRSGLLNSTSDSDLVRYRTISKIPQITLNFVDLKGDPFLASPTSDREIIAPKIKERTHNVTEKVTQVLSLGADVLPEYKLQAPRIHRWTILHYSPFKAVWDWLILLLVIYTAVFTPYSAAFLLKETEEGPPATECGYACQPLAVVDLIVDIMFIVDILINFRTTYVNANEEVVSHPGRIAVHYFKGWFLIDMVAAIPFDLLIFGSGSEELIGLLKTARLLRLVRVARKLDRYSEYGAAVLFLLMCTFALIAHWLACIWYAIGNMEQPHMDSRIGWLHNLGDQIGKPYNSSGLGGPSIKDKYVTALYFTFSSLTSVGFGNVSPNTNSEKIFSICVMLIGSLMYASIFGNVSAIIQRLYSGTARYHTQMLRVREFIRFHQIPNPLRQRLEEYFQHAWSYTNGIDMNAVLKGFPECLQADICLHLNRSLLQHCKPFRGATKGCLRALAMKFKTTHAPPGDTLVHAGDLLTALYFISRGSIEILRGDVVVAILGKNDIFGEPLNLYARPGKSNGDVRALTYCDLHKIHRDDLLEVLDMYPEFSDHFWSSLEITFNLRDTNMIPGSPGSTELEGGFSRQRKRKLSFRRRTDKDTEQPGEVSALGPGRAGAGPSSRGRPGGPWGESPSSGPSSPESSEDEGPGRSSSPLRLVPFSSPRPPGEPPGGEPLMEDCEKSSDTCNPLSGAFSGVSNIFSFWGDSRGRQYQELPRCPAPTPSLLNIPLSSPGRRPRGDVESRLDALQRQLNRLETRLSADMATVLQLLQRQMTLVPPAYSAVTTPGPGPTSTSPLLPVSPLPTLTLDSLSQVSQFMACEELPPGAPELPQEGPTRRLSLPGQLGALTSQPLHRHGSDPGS

Row | Structure (SMILES) | hERG current change (%, negative = inhibition) at 10uM
1 | COc1ccccc1CC(=O)N1CCC(n2nccc2NC(=O)C2CCOC2)CC1 (stereo not shown) | 4.83%
2 | O=c1c2ccccc2sc2ccc(NCCCN3CCOCC3)cc12 | -54.2%
3 | CC(C)(C)NC(=O)NC(=O)CN1CCN(c2ncc(C(F)(F)F)cc2Cl)CC1 | -13.3%
4 | COC(=O)c1ccc(NC(=O)CN2CCCC2)cc1 | 5.33%
5 | COc1cccc(CN2CCN(Cc3cc4ccccc4o3)CC2CCO)c1 (stereo not shown) | -10.7%
6 | COc1ccc(C(=O)N2CCN(c3ccc([N+](=O)[O-])c(-n4nc(C)cc4C)c3)CC2)cc1 | -78.2%
7 | CC1CCCCN1CCNC(=O)c1ccc2c(=O)n(CCc3ccccc3)c(=O)[nH]c2c1 (stereo not shown) | -38.7%
8 | CCN(c1ccccc1)S(=O)(=O)c1ccc(C(=O)N(CCCN(C)C)c2nc3cc4c(cc3s2)OCO4)cc1.Cl | -57.4%
9 | Cc1c(C)c2cc(Cl)c(OCC(=O)NCCCn3ccnc3)cc2oc1=O | -2.59%
10 | CCC1Oc2ccccc2N(CC(=O)NCCCN2CCCC2)C1=O (stereo not shown) | 15.9%
11 | C=CCNCCOCCOc1ccc(Cl)cc1C(C)(C)C.O=C(O)C(=O)O | 11.2%
12 | O=C(c1ccccc1F)N1CCN(c2ncccn2)CC1 | 3.24%
13 | O=C(CSc1ncccn1)NCc1ccc(Cl)cc1 | 4.02%
14 | CN(C)Cc1ccccc1C1(O)c2ccccc2CSc2ccccc21.Cl (stereo not shown) | 9.09%
15 | Cc1sc2ncnc(N3CCC(C(=O)Nc4ccc(Cl)cc4Cl)CC3)c2c1C | -7.65%
16 | O=C(Cn1nc(CNc2ccc(Cl)cc2)[n+]2c1CCCCC2)c1ccc(Cl)cc1.[Br-] | -8.17%
17 | CC1CCc2sc(C(=O)NCC(c3ccco3)N3CCCCC3)cc2C1 (stereo not shown) | -30.8%
18 | COc1ccc(-c2cn(CCC(=O)O)c(-c3ccc(Cl)nc3)n2)cc1 | 9.6%
19 | COc1ccc(C(=O)/C(=C\c2ccco2)N2C=CC=CC2=C(C#N)C#N)cc1 | -72%
20 | CCOCCCN(C)C1CCN(C(=O)c2oc3ccccc3c2NC(=O)Cc2cccc([N+](=O)[O-])c2)CC1 | -75.3%

Row | Structure (SMILES) | hERG current change (%, negative = inhibition) at 10uM
21 | c1ccc(C[C@H]2CNCCN2CCc2cccc3ccccc23)cc1 | -35.6%
22 | Cc1nn(C(C)C(=O)NCCN2CCCC2)c(=O)c2c1sc1ccccc12 (stereo not shown) | 1.56%
23 | CCc1ccc(S(=O)(=O)NC2CC(C)(C)NC(C)(C)C2)cc1 | 5.09%
24 | Cc1ccc(CSCc2ccc(C(=O)NCCCN3CCOCC3)o2)cc1 | -51.8%
25 | N#CSCC(=O)c1cccc2ccccc12 | -24.8%
26 | O=C(NCCN1CCOCC1)C(=O)NCc1ccc2c(c1)OCO2 | 22.8%
27 | Cn1c(SCC(=O)Nc2nccs2)nnc1-c1ccco1 | -5.22%
28 | O=C(NCCNC(=O)c1ccccn1)c1cccc(F)c1 | 23.7%
29 | Cc1ccccc1OCC(O)CN1CCN(C)CC1.Cl (stereo not shown) | -0.704%
30 | O=C(Cc1ccc(Cl)cc1)Nc1ccc(N2CCCC2)cc1 | 17.3%
31 | Cc1cccc(C2(c3cccc(C)c3)CC2C(=O)NCC2CCCO2)c1 (stereo not shown) | -6.94%
32 | O=C(NCCS(=O)(=O)N1CCN(c2ccc(F)cc2)CC1)c1ccc(Br)o1 | -60.1%
33 | COc1ccc([C@H]2CC(=O)C=C(c3ccc(OC(F)(F)F)cc3)C2)cc1 | 5.59%
34 | Cc1ccc(C(=O)NCCc2cccs2)cc1 | 7.84%
35 | COCCCNC(=O)CSc1nc2c(sc3ccccc32)c(=O)n1CCCC(=O)NCC1CCCO1 (stereo not shown) | -14.4%
36 | CCCN1CNC(=S)N(CC2CCCO2)C1 (stereo not shown) | 5.19%
37 | COc1ccc(S(=O)(=O)Nc2ccccc2C(=O)Nc2nc(-c3ccc(F)cc3)cs2)cc1OC | -51.7%
38 | Cc1ccc(S(=O)(=O)N2CCN(Cc3ccco3)CC2)c(C)c1 | -35.6%
39 | COc1cc(C(=O)NC2CCCCC2)ccc1OC1CCN(C(C)=O)CC1 | 7.63%
40 | CCN(CC)c1ccc(/C=N/N2CCN(c3ccccc3OC)CC2)cc1 | 14.4%

Row | Structure (SMILES) | hERG current change (%, negative = inhibition) at 10uM
41 | c1ccc(-c2nc(N3CCOCC3)c3ccccc3n2)nc1 | -15.9%
42 | Nc1c(Cl)ncnc1NCCc1ccc(O)cc1 | 9.93%
43 | COCCNC(=O)Cn1cnc2ccc(S(=O)(=O)N3CCC(C)CC3)cc2c1=O | -15.1%
44 | COc1ccc2c(C)c(CCC(=O)NCCCN3CCCC3=O)c(=O)oc2c1C | 1.56%
45 | COc1ccc(Nc2ncccc2C(=O)Nc2ccccc2)cc1 | -9.63%
46 | CCN(C(=O)c1ccc(Cl)c([N+](=O)[O-])c1)c1ccccc1 | -5.95%
47 | C=CCn1c(=N)c(C(=O)NCCCOC)cc2c(=O)n3ccccc3nc21 | -60.1%
48 | CCOc1ccccc1C(=O)NCC(=O)N(C)Cc1cccnc1 | -3.07%
49 | O=C(CN(c1ccccc1)S(=O)(=O)c1ccc(Cl)cc1)Nc1ccccc1C(=O)N1CCCC1 | -54.2%
50 | CSc1ccc(/C=C/C(=O)NC(=O)c2ccccc2O)cc1 | 11.3%
51 | COc1ccccc1N1CCN(CC(O)COc2ccc3c(c2)OCO3)CC1.Cl (stereo not shown) | -33.7%
52 | CC(C)(C)c1ccc(C(=O)N2CCN(S(=O)(=O)c3ccc(Br)s3)CC2)cc1 | 1.21%
53 | Cc1ccc(-c2nc(N)c3c(-c4ccc(C)cc4)nn(C(C)(C)C)c3n2)cc1 | -1.71%
54 | Cc1cc2c(cc1S(=O)(=O)NCc1ccc(Cl)cc1)OCC(=O)N2 | -57.9%
55 | CCOC(=O)N1CCN(c2ncnc3c2[nH]c2ccc(F)cc23)CC1 | -2.67%
56 | COc1ccc(OC)c(NS(=O)(=O)c2ccc(NC(=O)c3ccc(NS(C)(=O)=O)cc3)cc2)c1 | 14.2%
57 | CCOc1nc(Nc2cc(Cl)ccc2OC)nc(OCC)n1 | 19.7%
58 | CN(CCCNC(=O)CCC(=O)N1CCOc2ccccc21)Cc1ccccc1 | -30.7%
